Results as given in the supplement of paper PMC8728848.
This excerpt belongs to a sample that is enriched for the strongest signals.

Tests used:
Assay in all cases: glycan array binding signal (z-score within array); higher = stronger binding
Conditions in all cases: glycan notation: IUPAC condensed, linker removed
GlcNAc(b1-3)Fuc = molecular target: GlcNAc(b1-3)Fuc
Outline: (§1)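 The Consortium for Functional Glycomics database supplied 3228 glycan arrays, of which those lacking an available protein sequence were dropped. The binding signal, a within-array Z-score, was averaged across arrays of the same protein sequence and across linkers. Negative scores can be read as non-binding.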

[1] = molecular target: GlcNAc(b1-3)Gal(b1-4)GlcNAc(b1-3)Gal(b1-4)GlcNAc(b1-3)Gal(b1-4)GlcNAc(b1-3)Gal(b1-4)GlcNAc(b1-2)Man(a1-3)[GlcNAc(b1-3)Gal(b1-4)GlcNAc(b1-3)Gal(b1-4)GlcNAc(b1-3)Gal(b1-4)GlcNAc(b1-3)Gal(b1-4)GlcNAc(b1-2)Man(a1-6)]Man(b1-4)GlcNAc(b1-4)GlcNAc
Outline: as §1

[2] = molecular target: GlcNAc(b1-3)Gal(b1-4)GlcNAc(b1-3)[GlcNAc(b1-3)Gal(b1-4)GlcNAc(b1-3)]GalNAc
Outline: as §1

[3] = molecular target: GlcNAc(b1-3)Gal(b1-4)GlcNAc(b1-6)[GlcNAc(b1-3)]Gal(b1-4)GlcNAc
Outline: as §1

GlcNAc(b1-6)GalNAc = molecular target: GlcNAc(b1-6)GalNAc
Outline: as §1

[4] = molecular target: Kdn(a2-3)Gal(b1-4)[Fuc(a1-3)]GlcNAc
Outline: as §1

[5] = molecular target: Man(a1-3)[Man(a1-6)]Man(a1-6)[Man(a1-3)]Man
Outline: as §1

[6] = molecular target: Neu5Ac(a2-3)Gal(b1-3)GlcNAc(b1-3)GalNAc
Outline: as §1

[7] = molecular target: Neu5Ac(a2-3)Gal(b1-3)GlcNAc6S
Outline: as §1

[8] = molecular target: Neu5Ac(a2-3)Gal(b1-4)GlcNAc(b1-3)Gal(b1-3)GlcNAc
Outline: as §1

[9] = molecular target: Neu5Ac(a2-3)Gal(b1-4)GlcNAc(b1-3)Gal(b1-4)GlcNAc(b1-3)Gal(b1-4)GlcNAc(b1-2)Man(a1-3)[Neu5Ac(a2-3)Gal(b1-4)GlcNAc(b1-3)Gal(b1-4)GlcNAc(b1-3)Gal(b1-4)GlcNAc(b1-2)Man(a1-6)]GalNAc
Outline: as §1

[10] = molecular target: Neu5Ac(a2-3)Gal(b1-4)[Fuc(a1-3)]GlcNAc(b1-3)Gal
Outline: as §1

[11] = molecular target: Neu5Ac(a2-6)Gal(b1-4)GlcNAc(b1-2)Man(a1-3)Man(b1-4)GlcNAc(b1-4)GlcNAc
Outline: as §1

[12] = molecular target: Neu5Ac(a2-6)Gal(b1-4)GlcNAc(b1-6)[Gal(b1-3)]GalNAc
Outline: as §1

[13] = molecular target: Neu5Ac(a2-8)Neu5Ac(a2-3)Gal(b1-4)GlcNAc
Outline: as §1

[14] = molecular target: Neu5Ac(a2-8)Neu5Ac(a2-3)[Gal(b1-3)GalNAc(b1-4)]Gal(b1-4)Glc
Outline: as §1

[15] = molecular target: Neu5Ac(a2-8)Neu5Gc(a2-3)Gal(b1-4)GlcNAc
Outline: as §1

[16] = molecular target: Neu5Gc(a2-6)Gal(b1-4)GlcNAc
Outline: as §1

[17] = molecular target: Neu5Gc(b2-6)Gal(b1-4)GlcNAc
Outline: as §1

B1: YghJ (Escherichia coli), E3PJ90 (protein)
chain: MNKKFKYKKSLLAAILSATLLAGCDGGGSGSSSDTPPVDSGTGSLPEVKPDPTPNPEPTPEPTPDPEPTPEPIPDPEPTPEPEPEPVPTKTGYLTLGGSQRVTGATCNGESSDGFTFKPGEDVTCVAGNTTIATFNTQSEAARSLRAVEKVSFSLEDAQELAGSDDKKSNAVSLVTSSNSCPANTEQVCLTFSSVIESKRFDSLYKQIDLAPEEFKKLVNEEVENNAATDKAPSTHTSPVVPVTTPGTKPDLNASFVSANAEQFYQYQPTEIILSEGRLVDSQGYGVAGVNYYTNSGRGVTGENGEFSFSWGEAISFGIDTFELGSVRGNKSTIALTELGDEVRGANIDQLIHRYSTTGQNNTRVVPDDVRKVFAEYPNVINEIINLSLSNGATLGEGEQVVNLPNEFIEQFNTGQAKEIDTAICAKTDGCNEARWFSLTTRNVNDGQIQGVINKLWGVDTNYKSVSKFHVFHDSTNFYGSTGNARGQAVVNISNAAFPILMARNDKNYWLAFGEKRAWDKNELAYITEAPSIVRPENVTRETASFNLPFISLGQVGDGKLMVIGNPHYNSILRCPNGYSWNGGVNKDGQCTLNSDPDDMKNFMENVLRYLSNDRWLPDAKSSMTVGTNLETVYFKKHGQVLGNSAPFAFHKDFTGITVKPMTSYGNLNPDEVPLLILNGFEYVTQWGSDPYSIPLRADTSKPKLTQQDVTDLIAYMNKGGSVLIMENVMSNLKEESASGFVRLLDAAGLSMALNKSVVNNDPQGYPDRVRQRRSTPIWVYERYPAVDGKPPYTIDDTTKEVIWKYQQENKPDDKPKLEVASWQEEVEGKQVTQFAFIDEADHKTPESLAAAKQRILDAFPGLEVCKDSDYHYEVNCLEYRPGTDVPVTGGMYVPQYTQLDLSADTAKAMLQAADLGTNIQRLYQHELYFRTNGRQGERLNSVDLERLYQNMSVWLWNETKYRYEEGKEDELGFKTFTEFLNCYTNNAYVGTQCSAELKKSLIDNKMIYGEESSKAGMMNPSYPLNYMEKPLTRLMLGRSWWDLNIKVDVEKYPGVVNTNGETVTQNINLYSAPTKWFAGNMQSTGLWAPAQQEVSIESKSTVPVTVTVALADDLTGREKHEVSLNRPPRVTKTYDLKANDKVTFKVPYGGLIYIKGDSKEVQSADFTFTGVVKAPFYKDGKWQHDLNSPAPLGELESASFVYTTPKKNLNASNYTGGLEQFANDLDTFASSMNDFYGRDSEDGKHRMFTYKNLPGHKHRFANDVQISIGDAHSGYPVMNSSFSPNSTTLPTTPLNDWLIWHEVGHNAAETPLTVPGATEVANNVLALYMQDRYLGKMNRVADDITVAPEYLEESNGQAWARGGAGDRLLMYAQLKEWAEKNFDIKKWYPDGTPLPEFYSEREGMKGWNLFQLMHRKARGDEVSNDKFGGKNYCAESNGNAADTLMLCASWVAQTDLSEFFKKWNPGANAYQLPGASEMSFEGGVSQSAYNTLASLDLPKPEQGPETINQVTEHKMSAE
GlcNAc(b1-3)Fuc
  glycan array binding signal (z-score): -0.862
[1]
  glycan array binding signal (z-score): 4.26
[2]
  glycan array binding signal (z-score): 2.97
[3]
  glycan array binding signal (z-score): -1.26
GlcNAc(b1-6)GalNAc
  glycan array binding signal (z-score): -1.05
[4]
  glycan array binding signal (z-score): -0.222
[5]
  glycan array binding signal (z-score): -1.22
[6]
  glycan array binding signal (z-score): -0.159
[7]
  glycan array binding signal (z-score): -0.847
[8]
  glycan array binding signal (z-score): 0.515
[9]
  glycan array binding signal (z-score): 2.64
[10]
  glycan array binding signal (z-score): -1.23
[11]
  glycan array binding signal (z-score): -1
[12]
  glycan array binding signal (z-score): -1.4
[13]
  glycan array binding signal (z-score): 5.47
[14]
  glycan array binding signal (z-score): 0.298
[15]
  glycan array binding signal (z-score): -0.939
[16]
  glycan array binding signal (z-score): -0.154
[17]
  glycan array binding signal (z-score): 3.37
